The record followed here is PubChem BioAssay (EPA / NIEHS).

Calls of active or inactive are those of the source. Rule for the calls: active = hit-call score of the fitted dose curve at least 0.9, where 1 is the maximum; inactive = score below 0.9.

Read-out in assay [1]: Human Leukocyte Antigen - DR isotype (HLADR), HLA-DRA (gene 3122)
Kind of assay: BSK_BE3C_HLADR: BioMAP Diversity Plus: BE3C Assay for Human Leukocyte Antigen - DR isotype (HLADR) Biomarker Activity (AID 2283032). The conditions noted are these: primary human bronchial epithelial cells; actives raise or lower the signal. The gist of the method: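 Cell-surface HLA-DR ELISA readout at 24 h after dosing in the BE3C primary human lung bronchial epithelial system; gain or loss of signal against DMSO, with parallel sulforhodamine B staining of total protein for overt cytotoxicity.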

Read-out in assay [2]: Vascular cell adhesion molecule 1 (VCAM1), VCAM1 (gene 7412)
The experiment in a line: BSK_4H_VCAM1: BioMAP Diversity Plus: 4H Assay for Vascular cell adhesion molecule 1 (VCAM1) Biomarker Activity (AID 2283033).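 For outcome: cell-surface VCAM-1 protein measured by ELISA.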 The conditions noted are these: primary human endothelial cells (HUVEC); actives raise or lower the signal. The essentials:
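VCAM-1 ELISA read 24 h after chemical dosing of HUVEC in the BioMAP 4H system, with gain or loss of signal fitted relative to DMSO. Parallel SRB staining (560 nm) checked overt cytotoxicity.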

Read-out in assay [3]: Interferon-gamma inducible Protein 10 (IP10), CXCL10 (gene 3627)
Kind of assay: BSK_BE3C_IP10: BioMAP Diversity Plus: BE3C Assay for Interferon-gamma inducible Protein 10 (IP10) Biomarker Activity (AID 2283034). The conditions noted are these: primary human bronchial epithelial cells; actives raise or lower the signal. The essentials: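 IP-10 quantified by ELISA in human primary bronchial epithelial cell cultures at 24 hours post-dosing. Gain or loss of signal fitted relative to DMSO; parallel SRB staining assessed overt cytotoxicity.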

Read-out in assay [4]: Monokine induced gamma interferon (MIG), CXCL9 (gene 4283)
Kind of assay: BSK_BE3C_MIG: BioMAP Diversity Plus: BE3C Assay for Monokine induced gamma interferon (MIG) Biomarker Activity (AID 2283035). The settings on record: primary human bronchial epithelial cells; actives raise or lower the signal. The gist of the method: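 ELISA quantified MIG after 24 h exposure of primary bronchial epithelial cultures, analysed in both directions relative to DMSO. Cytotoxicity tracked in parallel cultures by sulforhodamine B staining.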

Read-out in assay [5]: Transforming growth factor beta 1 (TGFb1), TGFB1 (gene 7040)
Kind of assay: BSK_BE3C_TGFb1: BioMAP Diversity Plus: BE3C Assay for Transforming growth factor beta 1 (TGFb1) Biomarker Activity (AID 2283036;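 note: TGF-b1 protein level measured by ELISA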). The settings on record: primary human bronchial epithelial cells; actives raise or lower the signal. The essentials: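 ELISA readout of TGF-b1 from human lung bronchial epithelial primary cells, taken 24 h post-treatment. Gain or loss of signal fitted relative to DMSO baseline, with parallel SRB staining for overt cytotoxicity.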

Read-out in assay [6]: Plasminogen activator inhibitor-1 (PAI1), SERPINE1 (gene 5054)
The experiment in a line: BSK_BE3C_PAI1: BioMAP Diversity Plus: BE3C Assay for Plasminogen activator inhibitor-1 (PAI1) Biomarker Activity (AID 2283037). The settings on record: primary human bronchial epithelial cells; actives raise or lower the signal. The essentials: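 PAI-1 was measured by ELISA in human primary bronchial epithelial cultures 24 h after chemical dosing, with cytotoxicity checked by SRB total-protein staining in parallel cultures. Activity was fitted in both directions relative to DMSO.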

Read-out in assay [7]: urokinase plasminogen activator (uPA), PLAU (gene 5328)
The experiment in a line: BSK_BE3C_uPA: BioMAP Diversity Plus: BE3C Assay for urokinase plasminogen activator (uPA) Biomarker Activity (AID 2283038).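 Note: uPA protein level quantified by ELISA in cell cultures; uPA read one day after compound addition.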 The conditions noted are these: primary human bronchial epithelial cells; actives raise or lower the signal. The gist of the method:
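ELISA for uPA on human primary bronchial epithelial cultures 24 h post-treatment, gain or loss against DMSO. Parallel SRB staining (0.1% after 10% TCA fixation, 560 nm) assessed overt cytotoxicity.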

Read-out in assay [8]: Urokinase-type plasminogen activator receptor (uPAR), PLAUR (gene 5329)
Kind of assay: BSK_BE3C_uPAR: BioMAP Diversity Plus: BE3C Assay for Urokinase-type plasminogen activator receptor (uPAR) Biomarker Activity (AID 2283039).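 Note: cells exposed to compound for one day before measurement.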 The conditions noted are these: primary human bronchial epithelial cells; actives raise or lower the signal. The gist of the method:
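uPAR levels were measured by ELISA after 24 h compound treatment of primary human bronchial epithelial cells, fitted in both directions relative to DMSO. Parallel SRB staining served as the cytotoxicity read-out.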

Read-out in assay [9]: Interleukin-6 (IL6), IL6 (gene 3569)
The experiment in a line: BSK_CASM3C_IL6: BioMAP Diversity Plus: CASM3C Assay for Interleukin-6 (IL6) Biomarker Activity for (AID 2283040). The settings on record: primary human coronary artery smooth muscle cells; actives raise or lower the signal.

Read-out in assay [10]: Tissue plasminogen activator (tPA), PLAT (gene 5327)
Kind of assay: BSK_BE3C_tPA: BioMAP Diversity Plus: BE3C Assay for Tissue plasminogen activator (tPA) Biomarker Activity (AID 2283041).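 Note: tPA level quantified by ELISA one day after compound addition.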 The settings on record: primary human bronchial epithelial cells; actives raise or lower the signal. The essentials: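 tPA measured by ELISA 24 h after dosing human primary bronchial epithelial cells (BE3C system). Changes in either direction were fitted against DMSO. Parallel cultures were stained with SRB to flag overt cytotoxicity.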

Read-out in assay [11]: Interleukin-8 (IL8), CXCL8 (gene 3576)
The experiment in a line: BSK_CASM3C_IL8: BioMAP Diversity Plus: CASM3C Assay for Interleukin-8 (IL8) Biomarker Activity (AID 2283042).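 Note: IL-8 protein level quantified by ELISA.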 The conditions noted are these: primary human coronary artery smooth muscle cells; actives raise or lower the signal.

Read-out in assay [12]: Human Leukocyte Antigen - DR isotype (HLADR), HLA-DRA (gene 3122)
The experiment in a line: BSK_CASM3C_HLADR: BioMAP Diversity Plus: CASM3C Assay for Human Leukocyte Antigen - DR isotype (HLADR) Biomarker Activity (AID 2283043).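 Note: cell-surface HLA-DR protein level quantified by ELISA.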 The settings on record: primary human coronary artery smooth muscle cells; actives raise or lower the signal.

Read-out in assay [13]: Macrophage colony-stimulating factor (MCSF), CSF1 (gene 1435)
Kind of assay: BSK_CASM3C_MCSF: BioMAP Diversity Plus: CASM3C Assay for Macrophage colony-stimulating factor (MCSF) Biomarker Activity (AID 2283044).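 Note: M-CSF protein amount quantified by ELISA after 24 h exposure.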 The conditions noted are these: primary human coronary artery smooth muscle cells; actives raise or lower the signal.

Read-out in assay [14]: Low-density lipoprotein receptor (LDLR), LDLR (gene 3949)
Kind of assay: BSK_CASM3C_LDLR: BioMAP Diversity Plus: CASM3C Assay for Low-density lipoprotein receptor (LDLR) Biomarker Activity (AID 2283045).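 Note: LDLR protein level on the cell surface quantified by ELISA.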 The settings on record: primary human coronary artery smooth muscle cells; actives raise or lower the signal.

Read-out in assay [15]: Monocyte Chemoattractant Protein-1 (MCP1), CCL2 (gene 6347)
Kind of assay: BSK_CASM3C_MCP1: BioMAP Diversity Plus: CASM3C Assay for Monocyte Chemoattractant Protein-1 (MCP1) Biomarker Activity (AID 2283046).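 Note: MCP-1 level quantified by ELISA 24 h after dosing.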 The settings on record: primary human coronary artery smooth muscle cells; actives raise or lower the signal.

A short description of assay [16]: BSK_CASM3C_Proliferation: Cell Proliferation Assessment in the BioMAP Diversity Plus: CASM3C Assay (AID 2283047).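 Note: sulforhodamine B total protein stain as relative cell number at 560 nm; sub-confluent cells exposed 48 h before staining; fitted both ways against DMSO so gain or loss of cell number.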 The conditions noted are these: primary human coronary artery smooth muscle cells.
Read-out in assay [17]: Monokine induced gamma interferon (MIG), CXCL9 (gene 4283)
Kind of assay: BSK_CASM3C_MIG: BioMAP Diversity Plus: CASM3C Assay for Monokine induced gamma interferon (MIG) Biomarker Activity (AID 2283048).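 Note: MIG protein level measured by ELISA.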 The conditions noted are these: primary human coronary artery smooth muscle cells; actives raise or lower the signal.

Read-out in assay [18]: serum amyloid A (SAA), SAA1 (gene 6288)
The experiment in a line: BSK_CASM3C_SAA: BioMAP Diversity Plus: CASM3C Assay for serum amyloid A (SAA) Biomarker Activity (AID 2283049).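 Note: SAA protein level quantified by ELISA.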 The conditions noted are these: primary human coronary artery smooth muscle cells; actives raise or lower the signal.

Assay [19] in a line: BSK_CASM3C_SRB: Viability Assessment in the BioMAP Diversity Plus: CASM3C Assay (AID 2283050). The settings on record: primary human coronary artery smooth muscle cells.
Read-out in assay [20]: Thrombomodulin, THBD (gene 7056)
Kind of assay: BSK_CASM3C_Thrombomodulin: BioMAP Diversity Plus: CASM3C Assay for Thrombomodulin Biomarker Activity (AID 2283051).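 Note: thrombomodulin protein level measured by ELISA 24 h after dosing.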 The conditions noted are these: primary human coronary artery smooth muscle cells; actives raise or lower the signal.

On to `Cc1ccc(S(=O)(=O)NC(=O)NN2CCCCCC2)cc1`, for which the result in assay [1], in [2], in assay [3], in [4], in [5] and in assay [6] was inactive. Besides, the result in assay [7], in assay [8], in assay [9], in assay [10], in assay [11] and in assay [12] was inactive. Besides, the result in assay [13], in assay [14], in [15], in assay [16], in [17] and in assay [18] was inactive. Further, the result in assay [19] and in assay [20] was inactive.

With `COCc1nnc(-c2ccc[n+]([O-])c2)n1-c1c(Cl)c(Cl)cc2[nH]c(=O)c(=O)[nH]c12`, the result in assay [1], in assay [2], in assay [3], in assay [4], in assay [5] and in [6] was inactive. For the same compound, the outcome in assay [7], in assay [8], in assay [9], in assay [10], in [11] and in assay [12] was inactive. Also, the result in [13], in [14], in assay [15], in [16], in assay [17] and in assay [18] was inactive. In addition, the result in assay [19] and in assay [20] was inactive.

For `CCCCC(CC)C(=O)OCCOCCOCCOC(=O)C(CC)CCCC` (stereo not given), the result in [1], in assay [2], in [3], in assay [4], in assay [5] and in assay [6] was inactive. For the same compound, the outcome in assay [7], in [8], in assay [9], in [10], in [11] and in assay [12] was inactive. For the same compound, the result in [13], in [14], in assay [15], in assay [16], in [17] and in assay [18] was inactive. Also, the outcome in assay [19] was inactive. Also, in assay [20], the AC50 – broadly, the midpoint of the concentration-response curve, whichever way the signal moves – is 20 µM (active).

In the case of `Cc1nc(-c2ccccn2)ncc1C(=O)Nn1cc(C)c2cc(F)ccc21`, the result in [1], in assay [2], in [3], in assay [4], in [5] and in assay [6] was inactive. The result in assay [7], in assay [8], in assay [9], in [10], in assay [11] and in assay [12] was inactive. The result in assay [13], in assay [14], in [15], in assay [17], in assay [18] and in [19] was inactive. In addition, the AC50 in [16] is 22.6 µM (active); in [20], 20 µM (active).

For the compound `CCc1ccc(O)c(C(C)(C)C)c1`, the result in assay [1], in [3], in assay [4], in assay [5], in [6] and in assay [7] was inactive. Further, the outcome in [8], in assay [9], in [10], in assay [11], in assay [12] and in assay [13] was inactive. For the same compound, the result in assay [14], in assay [15], in assay [17], in assay [18], in [19] and in assay [20] was inactive. Further, the AC50 is 31.1 µM (active) in [2] and 20 µM (active) in [16].

With `CC(C)CC(C)O` (stereo not given), the result in assay [1], in [2], in assay [3], in assay [4], in [5] and in assay [6] was inactive. The outcome in assay [7], in [8], in assay [9], in assay [10], in [11] and in [12] was inactive. The outcome in assay [13], in assay [14], in assay [15], in assay [16], in assay [17] and in [18] was inactive. Further, the result in assay [19] and in assay [20] was inactive.

`CC(=O)c1ccccc1`: the outcome in assay [1], in [2], in assay [3], in assay [4], in assay [5] and in assay [6] was inactive. Further, the outcome in assay [7], in [8], in assay [9], in assay [10], in assay [11] and in assay [12] was inactive. Besides, the outcome in assay [13], in [14], in [15], in [16], in [17] and in [18] was inactive. In addition, the outcome in assay [19] and in assay [20] was inactive.
